Screening data: PubChem BioAssay, National Center for Advancing Translational Sciences (NCATS)
HTT cytoprotect – Huntington cell model cytoprotection by ATP luminescence; PC12 HTT-Q103 induced, cytoprotection, ATP luminescence, 40 h; Potency, µM (highest dose often 56.4 µM), for the others: cytoprotection (ATP increase), hits mostly activators; actives 0.14% (n = 230,000); further: potency means the concentration at half of the fitted maximal effect; % of control where 0% means no effect; nearly all actives have a fitted effect of over 45% in size
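Compounds were screened for protection of PC12 cells against cell death after tebufenozide induction (100 nM final) of mutant Huntingtin exon 1 (Q103) fused to GFP.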
PNC assembly inh – perinucleolar compartment assembly inhibition; activity change (PNC), negative = inhibition, % at 10 µM; PC3M PTB-GFP, PNC prevalence imaging, 16 h; stronger effect = lower value; actives 3.1% (n = 140,000);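 active means readout at or below -70, meaning at least 70% loss of cells showing the perinucleolar compartment, a nuclear body marking cancer cells; inconclusive means readout between -30 and a set limit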;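 further: plate controls were DMSO wells for no effect and camptothecin positive control wells for full effect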
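Read-out is percentage of cells bearing a perinucleolar compartment, from automated 20x imaging of fixed, Hoechst-stained PC3M PTB-GFP cells. Cells were seeded 4 h, then exposed 16 h to compound (23 nl of library stock) in duplicate plates.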
HttQ103 aggreg – reduces HttQ103-GFP aggregates in PC12 cells; AID 1688; Potency, µM (series often up to 46.1 µM), inactives show at the highest dose activity change, negative = inhibition, actives largely listed as inhibitors; actives 1.1% (n = 220,000); PC12 HttQ103-GFP aggregates, Acumen cytometry, 40 h; further: potency means the concentration at half of the fitted maximal effect; on the % scale 0 is the no-effect control and ±100 the full control effect; nearly all actives have a fitted effect of over 60% in size
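Compounds (qHTS titration) were added to PC12 cells expressing an ecdysone-driven HTT exon 1 Q103–GFP fusion after induction with 100 nM tebufenozide. Aggregate formation was measured as GFP objects in cell lysates.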
RGS12 GoLoco inh – blocks human Gai1 binding to RGS12 GoLoco peptide, red readout; P63096; Gai1:RGS12 GoLoco peptide FP, rhodamine, 10 min; Potency, µM (series often up to 61.6 µM), without a hit: at the highest dose activity, negative = inhibition, hits mostly inhibitors; actives 0.44% (n = 230,000); active means well fitted inhibition curve with a large enough effect, not every such curve was filed as active; inactive means no such curve, though single readings can be large or run the other way; further: potency means the concentration at half of the fitted maximal effect; on the % scale 0 is the no-effect control and ±100 the full control effect; nearly all actives have a fitted effect of over 30% in size
ALDH1A1 block – inhibitors of human aldehyde dehydrogenase 1A1; P00352; Purified ALDH1A1, NADH fluorescence, propionaldehyde substrate; Potency, µM (top dose mostly 75.3 µM), inactives show at the top dose activity, negative = inhibition, most hits filed as inhibitors; actives 7.3% (n = 220,000); active means well fitted inhibition curve with a large enough effect, not every such curve was filed as active; inconclusive means small, poorly fitted or top-dose-only effect, or another doubt; inactive means no such curve, though single readings can be large or run the other way;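 further: potency means the concentration at half of the fitted maximal effect; plate controls were no enzyme wells and a reference inhibitor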
Target sequence (P00352 whole entry, looked up): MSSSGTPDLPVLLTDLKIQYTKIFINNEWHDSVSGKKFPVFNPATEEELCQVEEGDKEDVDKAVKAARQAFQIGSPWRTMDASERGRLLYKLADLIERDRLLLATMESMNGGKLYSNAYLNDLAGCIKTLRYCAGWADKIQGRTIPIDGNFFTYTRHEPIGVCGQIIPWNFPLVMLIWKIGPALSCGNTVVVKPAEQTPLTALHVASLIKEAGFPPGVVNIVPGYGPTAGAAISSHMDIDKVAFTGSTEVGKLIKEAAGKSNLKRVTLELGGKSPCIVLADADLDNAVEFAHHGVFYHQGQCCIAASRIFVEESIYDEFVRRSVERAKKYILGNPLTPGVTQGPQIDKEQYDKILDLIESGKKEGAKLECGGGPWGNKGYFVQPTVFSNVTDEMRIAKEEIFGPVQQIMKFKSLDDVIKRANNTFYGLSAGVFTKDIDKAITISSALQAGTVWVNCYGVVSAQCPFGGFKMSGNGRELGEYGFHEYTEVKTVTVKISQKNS
HPGD block – inhibitors of human 15-hydroxyprostaglandin dehydrogenase (HPGD). Potency, µM, without a hit: at the highest dose activity change, negative = inhibition, most hits filed as inhibitors. purified HPGD, NADH fluorescence kinetic, PGE2 substrate. actives 4.3% (n = 150,000). P15428; active means well fitted inhibition curve with a large enough effect, not every such curve was filed as active; inconclusive means small, poorly fitted or top-dose-only effect, or another doubt; inactive means no such curve, though single readings can be large or run the other way; further: potency means the concentration at half of the fitted maximal effect; on the % scale 0 is the no-effect control and ±100 the full control effect
Target sequence (P15428 whole entry, looked up): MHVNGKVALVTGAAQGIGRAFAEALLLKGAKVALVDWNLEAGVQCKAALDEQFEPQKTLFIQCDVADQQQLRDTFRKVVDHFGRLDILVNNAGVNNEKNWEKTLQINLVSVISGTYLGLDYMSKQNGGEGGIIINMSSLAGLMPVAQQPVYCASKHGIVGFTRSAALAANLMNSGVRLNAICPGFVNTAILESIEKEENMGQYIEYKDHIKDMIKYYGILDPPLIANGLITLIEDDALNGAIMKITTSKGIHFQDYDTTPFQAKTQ
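NADH formation kinetics: reaction with 30 uM PGE2 and 1 mM NAD+ (final), 20 nM enzyme, Tris-HCl pH 8 with Tween 20, after 15 min compound preincubation at room temperature. Fluorescence change, last versus first of five reads.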
Active calls of the source: *; ? = inconclusive; . = no result given; [ ] = remark or other dose. In the library only some 11% were active in any assay of this set; here they are far more common. Unless noted, the call rests on the fitted dose curve; in most records, active means well fitted curve in the direction sought with a large enough effect; inconclusive means small, poorly fitted or top-dose-only effect, or another doubt; inactive means no such curve, though single readings can be large; an effect the other way counts as inactive or inconclusive.

SMILES | HTT cytoprotect | PNC assembly inh | HttQ103 aggreg | RGS12 GoLoco inh | ALDH1A1 block | HPGD block
O=C(NC1CCCCC1)[C@H](CSCc1ccccc1)N1Cc2ccccc2C1=O | . | 22.4 | 13.9% | -23.2% | 1.2% | -14.8%
COc1nsnc1NS(=O)(=O)c1ccc(NC(=S)NC(=O)c2cccnc2)cc1 | . | . | . | -0.9% | 20µM* | .
O=[N+]([O-])c1ccc(N2CCN(C(=S)Nc3cccc(F)c3)CC2)cc1 | -77.9% | . | ? | 20.1% | 14.1µM* | .
O=c1cc(CSc2nnc(-c3cccs3)n2Cc2ccccc2)nc2sc3ccccc3n12 | 26.6%[10 µM] | 8.9 | ? | 16.6% | 7.94µM* | -6.5%
COc1ccc(N2CCN(C(=S)Nc3cc(C)cc(C)c3)CC2)cc1 | 3.8% | -106.0* | -3.3% | -2.8% | -6.7% | -6.5%
C=CCNC(=S)NS(=O)(=O)c1cccs1 | . | . | 22.0% | -1.9% | 17.8µM* | .
O=S(=O)(NCCNc1ncc(C(F)(F)F)cc1Cl)C(F)(F)F | -100.1% | . | ? | 7.4% | 13.5% | .
CN(C[C@H](Cc1ccccc1)N(C[C@H](Cc1ccccc1)N(CC1(c2ccccc2)CC1)N=O)N=O)N=O | 7.9%[10 µM] | . | -1.8%[9.22 µM] | 2.3% | 1.2% | .
CC(=O)CCOC1CCCCO1 (configuration not stated) | -23.2% | . | . | -0.3% | 9.2% | -8.3%
CC(=O)c1ccc(-n2nnnc2SCC(=O)Nc2sc(C)c(C)c2C#N)cc1 | 11.0%[10 µM] | -9.9 | ? | 16.6% | 17.8µM* | -9.3%
COC(=O)/C(=C1/Oc2cc(C)oc(=O)c2S1)C(F)(F)F | -79.9%[10 µM] | -100.0* | ? | -4.0% | -0.3% | 7.94µM*
O=C(C1=C(O)C(=O)N(CCc2ccccc2)C1c1cccs1)c1ccco1 (configuration not stated) | -66.9% | . | -4.3% | 3.2% | -2.8% | .
Cc1c(C)c2c(c(C)c1OC(=O)CCC(=O)O)CC[C@@](C)(CCC[C@H](C)CCC[C@H](C)CCCC(C)C)O2 | 20.9% | . | 14.2% | . | . | .
O=C(c1ccco1)N(CCC(c1ccccc1)c1ccco1)Cc1ccco1 (configuration not stated) | -10.6% | 34.6 | 27.9% | 21.3% | 3.55µM* | 20µM*
COc1ccc(NC2c3ccccc3C(=O)N2c2ccccn2)cc1 (configuration not stated) | 6.1%[10 µM] | . | -2.3%[9.22 µM] | -5.4% | . | .
O=C(OCC(=O)N1CCc2ccccc2C1)c1cccnc1Cl | 2.9% | . | 14.4% | 3.9% | 7.7% | .
N#CC(CC(=O)O)=C(c1ccccc1)c1ccccc1 | -1.0%[10 µM] | . | . | -5.9%[14.2 µM] | 4.0%[13.5 µM] | -25.0%
Cc1cccc(Nc2nnc(SCC(=O)Nc3ncc(C(F)(F)F)cc3Cl)s2)c1C | 14.0%[1.9 µM] | 44.0 | -20.2% | 21.7% | -5.3% | -19.7%
CC1=CC(C)(C)Nc2ccc(OC(=O)CN3C(=O)CCC3=O)cc21 | -89.5% | ? | 6.31µM* | -23.5% | -17.7% | -19.9%
O=C(Nc1ccc(F)cc1F)c1ccccc1-c1ccccc1 | 5.2%[10 µM] | -9.7 | 3.7% | . | 5.8% | .
CC(C)CN1C(=O)C(=Nc2cccnc2)c2ccccc21 | -7.1% | . | 1.2% | 3.7% | 1µM* | .
COc1ccccc1C(=O)N(CCC1CCCN1C)c1nc2ccccc2s1 (configuration not stated) | -1.5%[10 µM] | . | -0.6%[9.22 µM] | 16.1% | 7.6% | .
S=c1nc(-c2ccccc2Cl)n(Cc2cccnc2)c2c1CCCC2 | . | -88.3* | -5.5% | 13.1% | 6.4% | -4.4%
O=C(CN1CCOCC1)N1CCCc2ccccc21 | . | . | . | -9.9% | 7.94µM* | .
Cn1cccc1C(=O)N1CCC2(CC1)CCN(c1cccc(-c3ccccc3)c1)CC2 | 7.3% | . | . | 6.2% | ? | ?
SMILES | HTT cytoprotect | PNC assembly inh | HttQ103 aggreg | RGS12 GoLoco inh | ALDH1A1 block | HPGD block
O=C1c2ccccc2C(O)N1c1cccnc1 (configuration not stated) | 1.3% | -20.6 | -4.0% | -4.4% | 7.6% | -23.0%
CS(=O)(=O)c1ccc(S(=O)CC(=O)OCc2ccccc2)c([N+](=O)[O-])c1 (configuration not stated) | . | . | ? | -9.5% | 12.6µM* | .
CC(C)COC(=O)NCC12C=CC(O1)C1C(=O)N(c3ccc(Cl)cc3)C(=O)C12 (configuration not stated) | 0.2% | -27.4 | -13.9% | 42.0% | 0.562µM* | 17.8µM*
CC(C)=C[C@H]1[C@@H](COC(=O)c2ccccc2Cl)C1(C)C | 2.9%[10 µM] | . | . | -7.5%[14.2 µM] | 1.3%[13.5 µM] | -7.3%
Cc1ccc(SCCNC(=O)c2ccc(C)c(S(=O)(=O)Nc3ccccc3C)c2)cc1 | -64.5% | 14.7 | 17.8µM* | 7.3% | -9.8% | -5.9%
O=C(NC1CCCCCC1)C1CCN(S(=O)(=O)c2cccc3cccnc23)CC1 | -11.3% | 45.4 | 8.8% | 3.2% | ? | -5.1%
C=C1c2ccccc2O[C@H](C(=O)OCC)[C@@H]1CCC(C)C (tested in a mixture with another compound) | 9.2% | . | . | -17.1%[88.7 µM] | 31.6µM* | -10.9%
COC(=O)c1ccc(C(NC(=O)OCc2ccccc2)/C(C)=C/[C@@H](C)C(=O)NC2CCCCC2)cc1 (some centres not stated) | -17.0% | . | . | -4.6% | ? | -18.6%
CCOC(=O)c1c(-c2ccc(OC)cc2)csc1NC(=O)CCN1C(=O)c2ccccc2C1=O | -11.9% | ? | 11.2% | 13.5% | 35.5µM* | 28.2µM*
CC(=O)C(C(C)=O)C1(O)C(=O)c2ccccc2C1=O | 7.9%[10 µM] | 25.3 | 26.6% | 8.6% | 1.58µM* | 6.6%
CCOC(=O)N1CCN(C2CC(=O)N(c3ccc(C)cc3)C2=O)CC1 (configuration not stated) | -19.9%[0.074 µM] | ? | -19.4% | 3.3% | ? | -0.8%
CCCCCc1ccc(OCCC[n+]2ccccc2)c(CCCCC)c1 | -95.9%[10 µM] | . | 3.16µM* | 8.5% | . | .
CC(C)(C)C1=CC(=Nc2ccccc2N)C=C(C(C)(C)C)C1=O | -10.5%[10 µM] | 7.1 | -6.3% | 0.3% | 5.0% | 2.0%
C=CCn1c(=O)/c(=C/c2ccc(Cl)cc2)s/c1=C(/C#N)c1nnc2n1CCCCC2 | -24.8% | 13.2 | 3.7% | 7.1% | ? | 25.1µM*
CCOC(=O)CN(C(=O)COc1nc(C)cc(C)c1C#N)c1cccc(Cl)c1 | -15.7%[10 µM] | . | 2.0%[9.22 µM] | -4.0% | . | .
COc1cccc(NC(=O)Nc2ccc(C(C)(C)C)cc2)c1 | 2.5%[10 µM] | . | ? | -1.7% | 1.5% | .
O=C(O)CCCCCCCCCCP(=O)(c1ccccc1)c1ccccc1 | 12.7%[10 µM] | . | 14.0%[9.22 µM] | 3.8% | . | .
CC1CCCC(NC(=O)COC(=O)CCC2CCCC2)C1C (configuration not stated) | 2.8% | ? | -15.7% | -7.1% | 11.2µM* | ?
Cc1ccc(S(=O)(=O)O[C@H]2CC(C(C)(C)C)CC[C@@H]2c2ccccc2)cc1 (some centres not stated) | . | . | . | 4.6%[14.2 µM] | 0.2%[13.5 µM] | -8.7%
FC(F)Sc1ccc(NC(=S)NC2CCCC2)cc1 | -62.6% | . | -17.1% | 2.2% | 7.3% | .
